Source: PubChem BioAssay (National Center for Advancing Translational Sciences (NCATS))
Compounds with a hit are over-represented: about 4.7% of the library has one in this group of screens.
D1 antag = Antagonist of Human D 1 Dopamine Receptor: qHTS; AID 504652, 2011; HEK293 TREx D1 cells, calcium flux, dopamine EC80; active compounds read low; activity change, negative = inhibition, % at 10 µM; 360,000 tested, 3.2% active; D(1A) dopamine receptor (Homo sapiens), P21728; in the data active = activity change below about -30%; also: % is scaled to controls: 0 for no effect and ±100 for the full control effect
Target sequence (P21728 whole entry, looked up): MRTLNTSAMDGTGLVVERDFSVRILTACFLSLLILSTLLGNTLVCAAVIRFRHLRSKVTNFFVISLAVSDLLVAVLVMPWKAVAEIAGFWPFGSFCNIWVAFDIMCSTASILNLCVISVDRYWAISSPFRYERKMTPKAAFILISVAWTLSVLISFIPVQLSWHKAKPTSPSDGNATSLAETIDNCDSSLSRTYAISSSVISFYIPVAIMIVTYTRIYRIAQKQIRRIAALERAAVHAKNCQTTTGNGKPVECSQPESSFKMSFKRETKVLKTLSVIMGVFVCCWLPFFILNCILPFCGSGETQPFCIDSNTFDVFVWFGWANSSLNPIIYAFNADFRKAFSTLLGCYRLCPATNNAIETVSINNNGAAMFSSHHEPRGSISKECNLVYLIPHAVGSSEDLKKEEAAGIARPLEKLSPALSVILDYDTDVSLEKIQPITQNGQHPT
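Kinetic fluorescence of a calcium dye serves as the read-out. D1-expressing Hek293 Trex cells, induced overnight at 30 C, are exposed to compound for 180 s before an EC80 dopamine addition, then read 180 s further.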
D1 ag = Allosteric Agonists of the Human D1 Dopamine Receptor: qHTS; D(1A) dopamine receptor (Homo sapiens), P21728; HEK293 T-REx D1 cells, calcium flux, agonist mode; activation, % at 2 µM; 360,000 tested, 1% active; also: 0% is about no effect
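Tetracycline-induced HEK293 TREx D1 cells, force-coupled to calcium signalling, were dye-loaded with a no-wash calcium kit. Compound was pin-added after a 10 s baseline. Fluorescence was read kinetically at 1 cycle/s for 180 s, with calcium rises flagged as agonism.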
TRHR agonist = qHTS for Small Molecule Agonists and Allosteric Enhancers of Human TRH Receptor: Primary Screen for Agonists | Thyrotropin-releasing hormone receptor (Homo sapiens), P34981 | TRHR cells, calcium flux fluo-8, FDSS agonist mode | activation, % at 2 µM | 360,000 tested, 0.18% active | AID 493084, 2011; also: 0% is about no effect
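In this calcium-flux screen, cells bearing human TRHR are dye-loaded with fluo-8, baselined for 10 cycles, then exposed to library compounds; positive kinetic calcium responses during the agonist phase mark hits, with TRH as control.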
TRHR PAM = qHTS for Small Molecule Agonists and Allosteric Enhancers of Human TRH Receptor: Primary Screen for Enhancers; TRHR cells, fluo-8 calcium fluorescence, EC20 TRH enhancement; enhancement, % at 2 µM; 360,000 tested, 0.66% active; in the data active = enhancement above about 30%; also: 0% is about no effect
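Enhancer read-out: after compound pinning and an initial kinetic agonist-mode read, an EC20 of TRH (10 nM final) was injected and fluo-8 calcium signal (Ex 480/Em 530) followed at 1 s/cycle for 100 cycles in TRHR-expressing cells.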
D1 PAM = Potentiators of Human D1 Dopamine Receptor: qHTS; D(1A) dopamine receptor (Homo sapiens), P21728; HEK293 TREx D1 cells, calcium flux, dopamine EC20 potentiation; 360,000 tested, 0.036% active; potentiation, % at 10 µM; in the data active = potentiation above about 30%; also: 0% is about no effect
Numbers without * were called inactive; / = no result given; ! = repeats disagree. Rule as the data show it, unless noted: active = activation above about 30%; inactive = the rest.

SMILES	D1 antag	D1 ag	TRHR agonist	TRHR PAM	D1 PAM
Cc1c(CNC2CCCCC2)c(C(=O)O)c(C)n1Cc1ccccc1F	-3.2	-0.9	0.9	-1.3	0.3
CCOc1ccc(C(C)NC(=S)NCc2ccc(F)cc2)cc1 (configuration not stated)	0.7	58.6*	3.4	0.0	0.3
CC(C)(C)c1ccc(C(=O)COC(=O)CN2C(=O)NC3(CCCC3)C2=O)cc1	-31.2*	6.5	-2.6	15.7	-3.1
CCOC(=O)c1c(-c2cccs2)csc1NC(C)=O	2.3	0.3	-0.1	-1.3	-2.1
COc1ccc(NS(=O)(=O)/C=C/c2ccccc2)cc1	-10.9	3.8	-0.2	5.7	3.6
O=C(Nc1ncc(S(=O)(=O)c2ccc([N+](=O)[O-])cc2)s1)c1ccccc1F	-12.0	37.9*	7.7	3.5	8.3
OCCNCc1c(OCc2ccc(Cl)cc2)ccc2ccccc12	-37.7*	160.4*	-0.6	2.7	-12.1
CC1(C)CC(=O)c2sc(NS(=O)(=O)c3ccc([N+](=O)[O-])cc3)nc2C1	-0.3	-0.8	0.6	6.3	-5.9
CCOC(=O)c1c(-c2ccccc2)csc1NC(=O)c1nc(SCC)ncc1Cl	-10.5	4.8	0.7	-0.8	-1.1
CCc1ccc(NC(=O)Cn2cnc3nc4c(cc3c2=O)CCCC4)cc1	-32.4*	5.6	-0.6	14.9	-3.3
CCOC(=O)c1sc(NC(=O)c2ccc(Cl)s2)cc1C	2.5	1.6	0.3	6.1	-7.4
CC(C)(C)OC(=O)N1CCC(c2c(C(=O)N3CCN(C4CCCCC4)CC3)cnn2-c2cccc(Cl)c2)CC1	-7.4	-0.5	6.7	20.9	1.4
CC(=O)Nc1ccc(S(=O)(=O)Oc2ccc(C(=S)N3CCC(O)CC3)cc2)cc1	-8.9	6.2	-0.1	3.3	-5.0
Cc1ccc(Sc2cc(C(=O)NCCN(C)C)c3ccccc3n2)cc1	16.7	16.6	1.4	5.1	-9.0
CCN(CC)S(=O)(=O)c1ccc(Cl)c(NC(=O)COc2ccc(OC)cc2)c1	-31.4*	8.4	0.6	2.9	1.4
CC(=O)Nc1ccc(-c2ccccc2)s1	4.4	3.1	-1.0	-0.7	-3.2
COc1ccc(CCN(C)C(=O)CSc2nc3ncc(Cl)cc3[nH]2)cc1OC	-67.0*	-0.6	0.6	-1.8	-1.5
CC(C)(C)NS(=O)(=O)c1ccc(CCC(=O)Nc2ccc3c(c2)OCCO3)cc1	5.0	1.7	0.4	8.6	-2.4
CC1=C(C(=O)Nc2ccc(C)cc2C)C(C(C)C)n2nc(SCc3ccccc3Cl)nc2N1 (configuration not stated)	5.6	-0.5	0.2	4.8	1.1
COc1ccccc1NC(=O)CCN1C(=O)C2CC=CCC2C1=O (configuration not stated)	8.4	0.3	0.2	35.0*	1.0
CC(=O)Nc1ccc(S(=O)(=O)Nc2cccc(-c3ccc4nncn4n3)c2)cc1	2.0	0.9	0.0	-1.7	3.4
COc1cc(CN(C(=O)c2oc3ccccc3c2C)C2CCS(=O)(=O)C2)cc(OC)c1OC (configuration not stated)	-4.8	6.6	-0.4	2.5	0.7
O=C(Nc1ccc(Cl)c(C(F)(F)F)c1)c1ccco1	-28.6	-1.2	-0.7	2.6	-3.3
COc1cccc(CNc2ccc(F)c([N+](=O)[O-])c2)c1O	-30.8*	7.6	0.6	-4.4	-8.5
CCOC(=O)c1cnc2ccccc2c1Nc1cccc(OC)c1	-34.7*	4.3	0.4	-4.1	-0.9
SMILES	D1 antag	D1 ag	TRHR agonist	TRHR PAM	D1 PAM
COc1ccccc1NC(=O)c1sc2nc(C)c(C(=O)Nc3ccc(C)cc3C)c(-c3ccccc3Cl)c2c1N	-0.7	22.5	-0.5	-0.6	-1.2
Cn1c(=O)[nH]c(=O)c2c1nc(SCCN1CCCCC1)n2Cc1ccccc1	6.3	0.5	1.1	-7.2	-2.9
O=C(c1cccc(NS(=O)(=O)c2ccc(F)cc2)c1)N1CCN(c2ccccc2)CC1	-42.3*	3.7	-0.7	-1.7	2.2
Cc1ccc(C(=O)N/C(=C\c2cccs2)C(=O)NC2CCCCC2)cc1	4.7	1.7	0.8	39.9*	-0.8
O=[N+]([O-])c1ccc(NC(=S)NCCc2ccccc2)cc1	-37.1*	15.6	0.9	-4.5	-7.7
Cc1cccc(N(C(=O)c2csnn2)C(C(=O)NC2CCCC2)c2ccncc2)c1 (configuration not stated)	6.5	-0.3	-1.1	20.3	-2.8
COc1ccccc1NC(=S)N(Cc1ccccc1)Cc1cccs1	-54.1*	12.0	-0.4	10.7	-1.9
COc1ccc(Br)cc1CNC(=O)Cn1nc(C)n2c(cc3cc(F)ccc32)c1=O	1.6	0.3	-0.2	3.3	-4.2
Cc1ccc2[nH]c(C(=O)N3CCCC(Nc4ccc(F)cc4)C3)cc2c1 (configuration not stated)	-30.1*	3.2	0.5	4.4	-8.4
Cc1ccc(C(=O)N/C(=C/c2cccs2)C(=O)N2CCCCCC2)cc1	-7.3	0.4	-0.2	6.4	-11.1
CCOc1ccccc1CNS(=O)(=O)c1ccc2c(c1)C(C)(C)C(=O)N2C	-34.6*!	2.6	-0.5	1.3	0.1
CCCCCCC#Cc1cncc(C(=O)NNC(=O)Nc2cc(Cl)cc(Cl)c2)c1	-7.0	1.4	0.3	-4.3	-3.3
O=[N+]([O-])c1ccc(NC(=S)NCCc2ccc(Cl)cc2)cc1	-22.8	14.8	1.5	-10.8	-12.3
COc1ccc(N(Cc2cccs2)C(=O)c2ccccc2C)cc1	-36.5*	4.3	-0.1	-5.2	1.2
COc1cc(Cl)c(NC(=O)CN(C)S(=O)(=O)c2ccc3c(c2)CCCC(=O)N3)c(OC)c1	-23.5	6.3	-1.6	15.1	-9.1
Cc1[nH]nc(SCC(=O)NCc2ccc(F)cc2)c1[N+](=O)[O-]	-39.8*	-0.8	-0.9	-8.3	-6.2
COc1ccc(N2CCN(CC(O)COc3ccc(F)cc3)CC2)cc1 (configuration not stated)	-65.6*	11.5	-0.4	10.7	-22.3
CCCS(=O)(=O)c1nc(S(=O)(=O)c2ccc(C)cc2)c(NCCCN2CCOCC2)s1	-31.6*	-0.1	-0.8	-2.2	-4.8
CC1=C(c2ccc(C(C)C)cc2)S(=O)(=O)N=C1N1CCN(c2ccccc2F)CC1	-5.0	1.2	0.3	-0.3	4.0
